# Experimental data reported in ChEMBL document CHEMBL1961873, “Compounds: GSK PKIS; Assays: Nanosyn kinase panel” (2012).
# Key:
# [1] = biological target: T1, Serine/threonine-protein kinase Nek9 (Homo sapiens) (UniProt Q8TD19); details: at 1 µM;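 further: each value is a mean percent inhibition of NEK9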
# T1 sequence (whole entry): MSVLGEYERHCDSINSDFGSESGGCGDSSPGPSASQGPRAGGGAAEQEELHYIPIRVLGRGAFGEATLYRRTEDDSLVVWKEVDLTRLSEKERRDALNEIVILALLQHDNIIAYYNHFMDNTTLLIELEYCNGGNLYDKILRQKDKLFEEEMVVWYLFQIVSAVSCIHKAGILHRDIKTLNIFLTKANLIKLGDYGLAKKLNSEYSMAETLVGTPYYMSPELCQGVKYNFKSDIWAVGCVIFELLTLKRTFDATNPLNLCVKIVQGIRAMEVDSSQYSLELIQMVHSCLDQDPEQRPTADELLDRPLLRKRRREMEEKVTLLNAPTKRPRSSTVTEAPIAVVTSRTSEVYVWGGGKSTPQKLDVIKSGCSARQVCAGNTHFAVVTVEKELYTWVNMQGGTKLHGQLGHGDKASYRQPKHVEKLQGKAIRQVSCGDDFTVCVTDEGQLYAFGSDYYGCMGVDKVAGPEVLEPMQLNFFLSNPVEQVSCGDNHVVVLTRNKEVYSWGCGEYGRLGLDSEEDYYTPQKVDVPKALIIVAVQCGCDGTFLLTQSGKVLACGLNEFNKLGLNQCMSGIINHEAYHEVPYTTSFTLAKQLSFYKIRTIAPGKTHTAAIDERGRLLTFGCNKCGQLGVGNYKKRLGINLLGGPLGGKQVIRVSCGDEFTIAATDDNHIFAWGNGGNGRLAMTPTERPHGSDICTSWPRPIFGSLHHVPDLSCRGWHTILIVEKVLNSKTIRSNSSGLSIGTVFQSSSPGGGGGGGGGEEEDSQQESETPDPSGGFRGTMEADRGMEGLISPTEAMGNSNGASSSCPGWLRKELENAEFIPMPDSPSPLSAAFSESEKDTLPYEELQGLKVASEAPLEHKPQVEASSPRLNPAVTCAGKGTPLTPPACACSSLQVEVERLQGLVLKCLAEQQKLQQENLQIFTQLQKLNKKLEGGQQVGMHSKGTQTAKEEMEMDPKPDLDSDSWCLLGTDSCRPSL
# [2] = biological target: Serine/threonine-protein kinase PLK1 (Homo sapiens) (UniProt P53350); details: at 0.1 µM
# Serine/threonine-protein kinase PLK1 (Homo sapiens), sequence (P53350 whole entry): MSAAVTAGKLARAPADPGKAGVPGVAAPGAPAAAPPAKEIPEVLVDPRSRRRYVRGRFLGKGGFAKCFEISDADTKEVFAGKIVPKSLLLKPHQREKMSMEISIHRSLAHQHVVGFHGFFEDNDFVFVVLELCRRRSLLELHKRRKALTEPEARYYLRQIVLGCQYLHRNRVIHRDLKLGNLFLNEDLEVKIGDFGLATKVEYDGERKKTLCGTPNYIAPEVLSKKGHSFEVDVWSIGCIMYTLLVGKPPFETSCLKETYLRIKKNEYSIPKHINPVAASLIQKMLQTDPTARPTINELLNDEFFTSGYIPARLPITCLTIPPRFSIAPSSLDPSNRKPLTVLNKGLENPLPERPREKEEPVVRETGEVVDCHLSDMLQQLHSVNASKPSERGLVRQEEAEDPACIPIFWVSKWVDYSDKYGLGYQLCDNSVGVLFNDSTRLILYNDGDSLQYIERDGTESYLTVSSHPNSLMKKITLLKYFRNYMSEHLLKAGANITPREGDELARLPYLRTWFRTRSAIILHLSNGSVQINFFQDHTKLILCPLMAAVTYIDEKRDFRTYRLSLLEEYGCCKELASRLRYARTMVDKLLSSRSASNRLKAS
# [3] = biological target: Serine/threonine-protein kinase PLK1 (Homo sapiens) (UniProt P53350); details: at 1 µM
# [4] = biological target: T2, Dual specificity protein kinase TTK (Homo sapiens) (UniProt P33981); details: at 0.1 µM
# T2 sequence (whole entry): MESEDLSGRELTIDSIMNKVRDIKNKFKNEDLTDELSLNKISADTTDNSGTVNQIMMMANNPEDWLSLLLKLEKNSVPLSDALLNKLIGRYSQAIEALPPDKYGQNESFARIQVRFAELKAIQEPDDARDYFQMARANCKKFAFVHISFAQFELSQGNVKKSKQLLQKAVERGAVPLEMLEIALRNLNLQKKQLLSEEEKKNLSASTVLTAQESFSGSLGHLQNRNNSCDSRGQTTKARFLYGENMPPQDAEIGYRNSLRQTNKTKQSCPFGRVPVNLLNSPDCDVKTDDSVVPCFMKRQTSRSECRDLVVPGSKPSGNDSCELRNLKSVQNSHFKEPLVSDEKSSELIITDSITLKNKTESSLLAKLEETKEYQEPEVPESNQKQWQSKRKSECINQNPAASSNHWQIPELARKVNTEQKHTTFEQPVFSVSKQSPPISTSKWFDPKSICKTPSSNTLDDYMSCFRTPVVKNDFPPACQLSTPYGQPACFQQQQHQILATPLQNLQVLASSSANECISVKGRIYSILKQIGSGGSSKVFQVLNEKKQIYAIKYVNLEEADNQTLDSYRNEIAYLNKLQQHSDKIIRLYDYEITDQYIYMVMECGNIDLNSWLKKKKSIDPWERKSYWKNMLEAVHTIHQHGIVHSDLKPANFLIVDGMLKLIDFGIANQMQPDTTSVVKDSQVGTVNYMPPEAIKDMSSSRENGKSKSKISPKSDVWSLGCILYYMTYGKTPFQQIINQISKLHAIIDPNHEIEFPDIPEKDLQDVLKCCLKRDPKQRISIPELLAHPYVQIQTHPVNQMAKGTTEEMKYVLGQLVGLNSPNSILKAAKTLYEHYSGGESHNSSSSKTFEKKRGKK
# [5] = test system: T3, Receptor-type tyrosine-protein kinase FLT3 (Homo sapiens), P36888 [D835Y]; details: at 1 µM
# T3 sequence (whole entry): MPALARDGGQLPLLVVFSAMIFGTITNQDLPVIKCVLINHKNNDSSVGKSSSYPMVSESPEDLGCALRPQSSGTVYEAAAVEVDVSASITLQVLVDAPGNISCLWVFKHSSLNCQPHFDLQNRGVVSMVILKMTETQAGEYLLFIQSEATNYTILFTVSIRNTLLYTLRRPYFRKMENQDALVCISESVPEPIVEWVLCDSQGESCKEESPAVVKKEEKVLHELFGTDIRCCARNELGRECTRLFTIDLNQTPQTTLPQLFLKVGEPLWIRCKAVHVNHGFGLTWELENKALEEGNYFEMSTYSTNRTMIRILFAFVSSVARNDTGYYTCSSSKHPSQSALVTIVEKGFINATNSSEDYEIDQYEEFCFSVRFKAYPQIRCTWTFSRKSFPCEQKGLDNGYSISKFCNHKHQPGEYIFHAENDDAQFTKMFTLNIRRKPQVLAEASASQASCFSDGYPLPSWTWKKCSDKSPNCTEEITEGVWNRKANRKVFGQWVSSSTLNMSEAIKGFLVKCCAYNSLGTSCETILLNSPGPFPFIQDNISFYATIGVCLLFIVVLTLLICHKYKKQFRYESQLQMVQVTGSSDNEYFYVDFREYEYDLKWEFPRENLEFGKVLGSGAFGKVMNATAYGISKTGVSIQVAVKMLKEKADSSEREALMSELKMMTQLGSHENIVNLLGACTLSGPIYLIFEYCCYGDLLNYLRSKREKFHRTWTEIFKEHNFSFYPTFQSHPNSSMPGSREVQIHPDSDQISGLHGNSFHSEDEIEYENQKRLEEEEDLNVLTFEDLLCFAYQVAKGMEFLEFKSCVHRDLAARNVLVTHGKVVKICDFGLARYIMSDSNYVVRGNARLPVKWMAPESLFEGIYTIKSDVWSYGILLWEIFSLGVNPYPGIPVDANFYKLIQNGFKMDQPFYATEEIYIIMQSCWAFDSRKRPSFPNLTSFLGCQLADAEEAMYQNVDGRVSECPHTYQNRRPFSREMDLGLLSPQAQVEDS
# [6] = biological target: Vascular endothelial growth factor receptor 3 (Homo sapiens) (UniProt P35916); details: at 0.1 µM
# Vascular endothelial growth factor receptor 3 (Homo sapiens), sequence (P35916 whole entry): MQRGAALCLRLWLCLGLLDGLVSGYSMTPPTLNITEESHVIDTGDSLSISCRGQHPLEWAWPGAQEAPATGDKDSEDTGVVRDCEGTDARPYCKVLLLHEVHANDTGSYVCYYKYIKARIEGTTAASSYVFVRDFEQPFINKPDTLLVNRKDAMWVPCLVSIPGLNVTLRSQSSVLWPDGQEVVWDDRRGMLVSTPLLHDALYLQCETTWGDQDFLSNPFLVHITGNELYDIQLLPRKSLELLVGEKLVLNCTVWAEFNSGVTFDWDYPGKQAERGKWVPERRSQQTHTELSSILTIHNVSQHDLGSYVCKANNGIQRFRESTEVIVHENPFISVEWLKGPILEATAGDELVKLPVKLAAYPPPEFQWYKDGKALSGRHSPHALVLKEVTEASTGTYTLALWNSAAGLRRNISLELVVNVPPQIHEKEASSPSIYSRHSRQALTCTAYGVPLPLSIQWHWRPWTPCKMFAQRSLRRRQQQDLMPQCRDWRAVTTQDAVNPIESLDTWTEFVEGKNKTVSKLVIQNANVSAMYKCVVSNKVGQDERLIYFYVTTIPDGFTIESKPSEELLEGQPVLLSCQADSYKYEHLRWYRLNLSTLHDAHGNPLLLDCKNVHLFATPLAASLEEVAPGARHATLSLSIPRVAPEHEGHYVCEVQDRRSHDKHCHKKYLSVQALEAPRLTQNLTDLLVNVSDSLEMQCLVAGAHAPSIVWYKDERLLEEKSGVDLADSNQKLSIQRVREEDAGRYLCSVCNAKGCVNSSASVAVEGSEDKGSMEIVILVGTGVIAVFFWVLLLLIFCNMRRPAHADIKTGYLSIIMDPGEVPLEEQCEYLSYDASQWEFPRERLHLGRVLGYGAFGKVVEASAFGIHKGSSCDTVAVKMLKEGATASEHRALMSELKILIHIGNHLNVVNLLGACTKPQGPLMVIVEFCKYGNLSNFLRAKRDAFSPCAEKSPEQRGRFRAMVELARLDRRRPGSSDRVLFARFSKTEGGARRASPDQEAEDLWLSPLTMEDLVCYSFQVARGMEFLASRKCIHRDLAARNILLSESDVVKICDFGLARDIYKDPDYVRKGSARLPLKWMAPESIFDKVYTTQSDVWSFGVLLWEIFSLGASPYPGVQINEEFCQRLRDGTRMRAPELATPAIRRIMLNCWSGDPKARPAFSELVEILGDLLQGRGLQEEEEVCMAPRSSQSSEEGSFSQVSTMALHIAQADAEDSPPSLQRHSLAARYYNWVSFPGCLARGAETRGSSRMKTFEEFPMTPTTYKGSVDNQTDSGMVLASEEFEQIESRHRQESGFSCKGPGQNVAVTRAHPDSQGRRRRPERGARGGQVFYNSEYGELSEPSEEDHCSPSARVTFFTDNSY
# [7] = biological target: Vascular endothelial growth factor receptor 3 (Homo sapiens) (UniProt P35916); details: at 1 µM
# [8] = biological target: Macrophage colony-stimulating factor 1 receptor (Homo sapiens) (UniProt P07333); details: at 0.1 µM
# [9] = biological target: Macrophage colony-stimulating factor 1 receptor (Homo sapiens) (UniProt P07333); details: at 1 µM
# [10] = biological target: Tyrosine-protein kinase Fyn (Homo sapiens) (UniProt P06241); details: at 0.1 µM
# [11] = biological target: Tyrosine-protein kinase Fyn (Homo sapiens) (UniProt P06241); details: at 1 µM
# [12] = biological target: Tyrosine-protein kinase HCK (Homo sapiens) (UniProt P08631); details: at 0.1 µM
# [13] = biological target: Tyrosine-protein kinase HCK (Homo sapiens) (UniProt P08631); details: at 1 µM
# [14] = biological target: Insulin-like growth factor 1 receptor (Homo sapiens) (UniProt P08069); details: at 0.1 µM
# Insulin-like growth factor 1 receptor (Homo sapiens), sequence (P08069 31-736 limits assumed): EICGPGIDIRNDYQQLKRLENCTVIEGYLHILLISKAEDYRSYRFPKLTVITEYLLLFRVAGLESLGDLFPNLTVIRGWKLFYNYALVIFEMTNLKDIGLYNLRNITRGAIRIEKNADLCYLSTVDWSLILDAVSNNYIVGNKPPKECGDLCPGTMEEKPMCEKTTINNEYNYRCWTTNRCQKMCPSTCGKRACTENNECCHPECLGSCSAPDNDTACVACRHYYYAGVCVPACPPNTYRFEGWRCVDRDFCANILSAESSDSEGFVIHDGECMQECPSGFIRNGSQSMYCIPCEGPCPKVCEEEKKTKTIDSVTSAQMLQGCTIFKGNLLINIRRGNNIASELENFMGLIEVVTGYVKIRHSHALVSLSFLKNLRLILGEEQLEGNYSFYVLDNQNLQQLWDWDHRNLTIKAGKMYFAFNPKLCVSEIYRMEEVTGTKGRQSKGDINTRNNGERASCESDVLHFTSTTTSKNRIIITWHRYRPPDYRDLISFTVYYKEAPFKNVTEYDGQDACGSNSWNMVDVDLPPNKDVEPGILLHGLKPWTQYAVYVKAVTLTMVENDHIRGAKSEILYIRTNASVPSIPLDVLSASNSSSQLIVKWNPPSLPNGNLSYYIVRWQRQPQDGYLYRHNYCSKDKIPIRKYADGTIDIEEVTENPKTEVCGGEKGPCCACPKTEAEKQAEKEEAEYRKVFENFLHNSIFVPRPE
# Insulin-like growth factor 1 receptor (Homo sapiens), sequence (P08069 741-1367 limits assumed): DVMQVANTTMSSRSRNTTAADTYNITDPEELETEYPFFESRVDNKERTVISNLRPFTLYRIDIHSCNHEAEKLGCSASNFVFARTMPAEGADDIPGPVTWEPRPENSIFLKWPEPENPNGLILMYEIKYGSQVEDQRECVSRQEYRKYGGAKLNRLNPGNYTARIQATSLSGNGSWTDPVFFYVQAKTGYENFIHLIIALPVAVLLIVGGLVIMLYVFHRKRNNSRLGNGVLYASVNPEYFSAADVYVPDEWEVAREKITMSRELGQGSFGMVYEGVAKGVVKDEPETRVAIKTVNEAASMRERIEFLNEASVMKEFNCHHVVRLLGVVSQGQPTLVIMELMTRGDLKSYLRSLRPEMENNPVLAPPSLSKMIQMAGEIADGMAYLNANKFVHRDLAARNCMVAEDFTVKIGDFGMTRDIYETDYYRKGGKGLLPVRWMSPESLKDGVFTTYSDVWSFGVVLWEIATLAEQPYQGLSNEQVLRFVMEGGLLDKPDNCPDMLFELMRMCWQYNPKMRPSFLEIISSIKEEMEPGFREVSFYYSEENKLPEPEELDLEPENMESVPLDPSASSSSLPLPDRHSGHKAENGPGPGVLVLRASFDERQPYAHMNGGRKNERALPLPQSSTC
# [15] = biological target: Insulin-like growth factor 1 receptor (Homo sapiens) (UniProt P08069); details: at 1 µM
# [16] = biological target: Insulin receptor (Homo sapiens) (UniProt P06213); details: at 0.1 µM
# [17] = biological target: Insulin receptor (Homo sapiens) (UniProt P06213); details: at 1 µM
# [18] = biological target: Insulin receptor-related protein (Homo sapiens) (UniProt P14616); details: at 0.1 µM
# Insulin receptor-related protein (Homo sapiens), sequence (P14616 27-742 limits assumed): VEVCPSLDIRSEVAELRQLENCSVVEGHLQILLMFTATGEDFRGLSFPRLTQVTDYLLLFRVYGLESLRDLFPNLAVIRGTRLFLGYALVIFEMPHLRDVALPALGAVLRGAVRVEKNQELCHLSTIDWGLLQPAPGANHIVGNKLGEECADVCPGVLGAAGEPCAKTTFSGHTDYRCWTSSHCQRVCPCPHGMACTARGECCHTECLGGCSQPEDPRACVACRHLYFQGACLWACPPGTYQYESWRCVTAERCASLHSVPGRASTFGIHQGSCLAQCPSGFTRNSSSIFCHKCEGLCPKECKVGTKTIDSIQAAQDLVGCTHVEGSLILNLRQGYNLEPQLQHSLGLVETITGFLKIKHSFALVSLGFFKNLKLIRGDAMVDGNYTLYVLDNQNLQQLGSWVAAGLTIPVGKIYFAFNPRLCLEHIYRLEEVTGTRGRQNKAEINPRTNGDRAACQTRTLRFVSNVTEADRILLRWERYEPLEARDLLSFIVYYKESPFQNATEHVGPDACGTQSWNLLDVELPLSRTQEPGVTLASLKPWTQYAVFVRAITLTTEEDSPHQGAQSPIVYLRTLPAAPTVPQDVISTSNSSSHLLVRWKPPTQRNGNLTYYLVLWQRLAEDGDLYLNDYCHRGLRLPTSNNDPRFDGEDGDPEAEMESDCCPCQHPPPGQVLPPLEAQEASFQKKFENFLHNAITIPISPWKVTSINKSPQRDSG
# Insulin receptor-related protein (Homo sapiens), sequence (P14616 747-1297 limits assumed): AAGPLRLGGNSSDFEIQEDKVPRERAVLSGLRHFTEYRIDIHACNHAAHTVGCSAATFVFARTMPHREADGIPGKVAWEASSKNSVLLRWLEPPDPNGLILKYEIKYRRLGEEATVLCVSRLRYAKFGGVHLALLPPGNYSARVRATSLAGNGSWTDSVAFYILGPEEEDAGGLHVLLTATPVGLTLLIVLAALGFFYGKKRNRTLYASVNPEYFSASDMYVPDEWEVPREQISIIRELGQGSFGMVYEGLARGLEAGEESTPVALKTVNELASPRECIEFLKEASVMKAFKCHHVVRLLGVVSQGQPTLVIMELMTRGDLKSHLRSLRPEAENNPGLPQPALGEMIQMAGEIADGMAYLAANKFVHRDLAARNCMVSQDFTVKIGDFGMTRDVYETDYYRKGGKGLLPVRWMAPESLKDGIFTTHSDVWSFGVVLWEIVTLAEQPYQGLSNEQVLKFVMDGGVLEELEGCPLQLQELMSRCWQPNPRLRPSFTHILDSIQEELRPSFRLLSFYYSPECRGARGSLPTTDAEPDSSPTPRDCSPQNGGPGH
# [19] = biological target: Insulin receptor-related protein (Homo sapiens) (UniProt P14616); details: at 1 µM
# [20] = biological target: T4, Tyrosine-protein kinase ITK/TSK (Homo sapiens) (UniProt Q08881); details: at 0.1 µM;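 further: mean percent inhibition of ITK from the GSK PKIS screen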
# T4 sequence (whole entry): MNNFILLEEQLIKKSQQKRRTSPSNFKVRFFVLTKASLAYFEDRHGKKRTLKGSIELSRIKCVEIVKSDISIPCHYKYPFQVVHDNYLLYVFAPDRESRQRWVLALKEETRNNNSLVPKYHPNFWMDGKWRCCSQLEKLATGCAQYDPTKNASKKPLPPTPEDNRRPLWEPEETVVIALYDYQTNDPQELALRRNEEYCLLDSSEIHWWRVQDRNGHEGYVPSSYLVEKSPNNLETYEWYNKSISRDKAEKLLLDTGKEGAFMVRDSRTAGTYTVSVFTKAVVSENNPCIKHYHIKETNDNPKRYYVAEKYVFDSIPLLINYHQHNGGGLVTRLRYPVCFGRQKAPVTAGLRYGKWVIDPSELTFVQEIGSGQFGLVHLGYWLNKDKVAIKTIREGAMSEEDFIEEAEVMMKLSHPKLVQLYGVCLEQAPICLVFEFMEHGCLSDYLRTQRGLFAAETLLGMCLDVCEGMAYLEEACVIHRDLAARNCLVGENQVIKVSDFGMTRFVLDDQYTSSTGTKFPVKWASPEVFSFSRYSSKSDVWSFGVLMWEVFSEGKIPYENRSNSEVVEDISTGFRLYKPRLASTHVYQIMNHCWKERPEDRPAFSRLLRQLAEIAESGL
smiles,measurement,setting,value
COc1cccc(/C=N/Nc2ncnc3c2cnn3-c2cccc(OC)c2)c1,inhibition,[1],11.2%
same,inhibition,[2],5.9%
same,inhibition,[3],5.49%
same,inhibition,[4],7.19%
same,inhibition,[5],7.24%
same,inhibition,[6],1.81%
same,inhibition,[7],-0.55%
same,inhibition,[8],1.79%
same,inhibition,[9],6.37%
same,inhibition,[10],2.39%
same,inhibition,[11],7.98%
same,inhibition,[12],4.96%
same,inhibition,[13],6.95%
same,inhibition,[14],2.01%
same,inhibition,[15],1.32%
same,inhibition,[16],6.27%
same,inhibition,[17],3.35%
same,inhibition,[18],1.18%
same,inhibition,[19],1.31%
same,inhibition,[20],0.35%
NS(=O)(=O)c1ccc(N/N=C2\C(=O)Nc3ccc(C(=O)NCCCn4ccnc4)cc32)cc1,inhibition,[1],19%
same,inhibition,[2],6.29%
same,inhibition,[3],4.25%
same,inhibition,[4],37.3%
same,inhibition,[5],32.9%
same,inhibition,[6],4.15%
same,inhibition,[7],26.7%
same,inhibition,[8],2.86%
same,inhibition,[9],6.33%
same,inhibition,[10],2.07%
same,inhibition,[11],19.2%
same,inhibition,[12],5.3%
same,inhibition,[13],17.8%
same,inhibition,[14],2.13%
same,inhibition,[15],3.17%
same,inhibition,[16],6.3%
same,inhibition,[17],6.66%
same,inhibition,[18],2.1%
same,inhibition,[19],3.71%
same,inhibition,[20],1.19%
NC(=O)c1ccc(Oc2nccc(-c3c(-c4ccc(F)cc4)ncn3C3CCNCC3)n2)cc1,inhibition,[1],4.67%
same,inhibition,[2],5.93%
same,inhibition,[3],9.34%
same,inhibition,[4],8.68%
same,inhibition,[5],1.08%
same,inhibition,[6],7.32%
same,inhibition,[7],4.57%
same,inhibition,[8],5.61%
same,inhibition,[9],6.15%
same,inhibition,[10],2.66%
same,inhibition,[11],3.44%
same,inhibition,[12],6.86%
same,inhibition,[13],8.21%
same,inhibition,[14],5.51%
same,inhibition,[15],7.32%
same,inhibition,[16],7.88%
same,inhibition,[17],6.48%
same,inhibition,[18],3.06%
same,inhibition,[19],4.99%
same,inhibition,[20],3.1%
O=C(Nc1n[nH]c2nc(-c3ccc(O)cc3)c(Br)cc12)C1CC1,inhibition,[1],13.2%
same,inhibition,[2],6.21%
same,inhibition,[3],5.59%
same,inhibition,[4],10.2%
same,inhibition,[5],27.1%
same,inhibition,[6],18.3%
same,inhibition,[7],60.9%
same,inhibition,[8],3.87%
same,inhibition,[9],6.92%
same,inhibition,[10],5.98%
same,inhibition,[11],14.5%
same,inhibition,[12],12.2%
same,inhibition,[13],28.4%
same,inhibition,[14],5.22%
same,inhibition,[15],5.83%
same,inhibition,[16],7.55%
same,inhibition,[17],6.22%
same,inhibition,[18],1.99%
same,inhibition,[19],1.59%
same,inhibition,[20],2.89%
O=C(NCC1CC1)c1ccc(-c2cccc(C(=O)NC3CC3)c2)cc1,inhibition,[1],-2.12%
same,inhibition,[2],1.33%
same,inhibition,[3],-0.14%
same,inhibition,[4],2.34%
same,inhibition,[5],4.69%
same,inhibition,[6],1.32%
same,inhibition,[7],1.97%
same,inhibition,[8],1.67%
same,inhibition,[9],5.35%
same,inhibition,[10],1.58%
same,inhibition,[11],2.23%
same,inhibition,[12],2.5%
same,inhibition,[13],7.59%
same,inhibition,[14],2.46%
same,inhibition,[15],4.73%
same,inhibition,[16],1.73%
same,inhibition,[17],3.95%
same,inhibition,[18],1.19%
same,inhibition,[19],2.93%
same,inhibition,[20],1.15%
COc1ccc2cc(-c3c(-c4ccncc4)nc(-c4ccc(S(C)(=O)=O)cc4C)n3C)ccc2c1,inhibition,[1],18.2%
same,inhibition,[2],4.66%
same,inhibition,[3],4.49%
same,inhibition,[4],11.5%
same,inhibition,[5],-2.55%
same,inhibition,[6],4.4%
same,inhibition,[7],10.1%
same,inhibition,[8],0.81%
same,inhibition,[9],-1.08%
same,inhibition,[10],1.95%
same,inhibition,[11],7.37%
same,inhibition,[12],5.89%
same,inhibition,[13],13.1%
same,inhibition,[14],4.23%
same,inhibition,[15],3.79%
same,inhibition,[16],7.46%
same,inhibition,[17],5.18%
same,inhibition,[18],2.39%
same,inhibition,[19],2.25%
same,inhibition,[20],1.82%
CCN(CC)Cc1ccc(Nc2nccc(-c3cnn4ncccc34)n2)cc1,inhibition,[1],13.7%
same,inhibition,[2],5.43%
same,inhibition,[3],8.15%
same,inhibition,[4],12.4%
same,inhibition,[5],17.1%
same,inhibition,[6],-5.53%
same,inhibition,[7],0.13%
same,inhibition,[8],29.6%
same,inhibition,[9],68.9%
same,inhibition,[10],-1.69%
same,inhibition,[11],5.04%
same,inhibition,[12],4.93%
same,inhibition,[13],13.5%
same,inhibition,[14],3.11%
same,inhibition,[15],54.6%
same,inhibition,[16],21.9%
same,inhibition,[17],73.2%
same,inhibition,[18],2.45%
same,inhibition,[19],7.36%
same,inhibition,[20],-3.08%
